Bioassay records from PubChem.
This is one part of a sample in which hits are shown more often than they occur.
Pf Dd2 growth = qHTS Primary assay for Inhibitors of Plasmodium falciparum Dd2 growth in vitro; P. falciparum Dd2 growth, SYBR Green, 72 h; Potency, µM (series often up to 28.9 µM), for inactives: top-dose activity, negative = inhibition, usual class: inhibitors; 4.3% of 120,000 active; AID 1347417, 2020; active = well fitted inhibition curve with a large enough effect;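 also: plate controls were DMSO vehicle for no effect and reference drug for full effect; nearly all actives have a fitted effect of over 65% in size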
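Infected erythrocytes (Dd2, 0.3% parasitemia, 2.5% hematocrit final) are added to compound in RPMI-1640/Albumax II medium, grown 72 h at 37C in low oxygen, then lysed with saponin/Triton-X containing SYBR Green and read by fluorescence.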
An asterisk follows results filed as active; i = inactive; [ ] = dose if it differs, or a comment. Potency is read from the fitted curve at half-maximal effect.

SMILES | Pf Dd2 growth
O=C(C1CC1)N1CCC(c2nnc3n2C(C(=O)N2CCOCC2)CC3)CC1 (stereo unspecified) | -12%
COCC(=O)NC[C@H]1O[C@@H](CO)[C@@H](O)[C@H]1N(C)Cc1ccccc1 | 28%[44.1 µM]
O=C(Cc1ccc(F)cc1)N1CCC(c2nn(-c3ccc(Cl)cc3)c(=O)[nH]2)CC1 | i
CCOc1ccccc1N1CC(c2nc3ccccc3n2CCOc2ccccc2)CC1=O (stereo unspecified) | 11%
COC(=O)[C@@H]1Cc2c([nH]c3ccccc23)[C@H]2C[C@H](NCCO)C[C@@H](c3ccccc3)N21 | i
CNC(=O)Nc1ccc(C2(C(=O)N3CCN(c4ccccc4Cl)CC3)CCC2)cc1 | 9%
COc1cccc(Cc2nc3ccccc3nc2SCC(=O)NCCc2ccccc2)c1 | -8%
CCOc1ccccc1NC(=O)N1CCC2(CC1)CC(Cc1nc(COC)no1)CCO2 (stereo unspecified) | i
Cc1cc(C)cc(NC(=O)C2CCCN(C(=O)c3cnn(-c4ccccc4)c3-n3cccc3)C2)c1 (stereo unspecified) | -18%
O=C(Nc1ccc2oc(-c3cccnc3)nc2c1)c1cccc(Br)c1 | 54%
C[S+](=O)([O-])N1CC2(CCN(C(=O)CCC(=O)O)C2)Cc2ccccc21 (stereo unspecified) | -6%
CNc1ncc(C(=O)N2CCCC3(CCC(=O)N(CCOC)C3)C2)cn1 (stereo unspecified) | -6%
Cc1cccc(CN2CCN(Cc3nc(-c4ccco4)oc3C)C(C)C2=O)c1 (stereo unspecified) | 13µM*
O=C(COc1ccccc1)Nc1ccc2nc(SCC(=O)N3CCCC3)sc2c1 | 11µM*
CCN(CC)CCNC(=O)C1CCN(C(=O)c2cnn(-c3ccccc3)c2-n2cccc2)CC1 | 2%
COc1cc(C2c3c(-c4ccccc4O)n[nH]c3C(=O)N2Cc2ccncc2)cc(OC)c1OC (stereo unspecified) | -10%
COc1ccc(C[C@H](NC(=O)[C@@]2(O)C[C@@H](O)[C@H](O)[C@@H](NC(=O)Nc3ccc(C(C)=O)cc3)C2)C(N)=O)cc1 | -10%
COc1ccccc1C(=O)NC1CCN(c2cnn(CC3CC3)c(=O)c2)CC1 | i
COc1cccc(-n2c(SCC(=O)Nc3cccc(C)c3)nc3c([nH]c4ccccc43)c2=O)c1 | 10µM*
O=C(CN1CCOC1=O)N1CCCC(c2ccccc2)(c2ccccc2)C1 | -27%
O=C(C1CCOCC1)N1CCC(O)(c2csc(CN3CCc4ccccc4C3)n2)CC1 | -18%
COc1ccc(C(=O)N2CCC3(CC2)NC(=O)N(c2ccccc2)N3)cc1 | 7%
CC(C)(C)c1cc(C[C@H]2CNCC[C@H]2CC(=O)Nc2ccccc2)no1 | i
CCOc1ccc(C2CC(=O)NC(NC(=O)c3ccc(C)cc3)=N2)cc1 (stereo unspecified) | i
Cc1ccc2c(c1)nc1n2[C@@H](CNC(=O)c2ccccn2)COC1 | -12%[44.1 µM]
SMILES | Pf Dd2 growth
Cc1nn(-c2ccc(F)cc2)c(Oc2ccccc2)c1CCC(=O)N1CCOCC1 | -11%
Cc1cccc(Cl)c1NC(=O)Cn1c(C)cc2nc3n(c(=O)c21)CCCC3 | i
O=C(Nc1ccc(Oc2ccccc2)cc1)O[C@@H]1CO[C@H]2[C@@H]1OC[C@@H]2NC(=S)Nc1cccc2ccccc12 | 13µM*
C=CCS(=O)(=O)N1CCCC(CCc2cccc(OC)c2)C1 (stereo unspecified) | -16%
Fc1ccccc1N1CCN(c2ncc3c(n2)CCN(Cc2cc(Br)cs2)C3)CC1 | -19%
Cc1nn(-c2ccccc2)c(C)c1[C@@H]1C=C[C@@H](NCc2ccc(F)cc2)C1 | 5µM*
CCOc1ccccc1NC(=O)N1CCCC(Cc2ncc(C)n2C(C)C)C1 (stereo unspecified) | 1.8µM*
CC(C)CC(=O)N1CCCCCC1c1nc(-c2ccncc2)no1 (stereo unspecified) | 27%
CC1=C[C@@H](CNC(=O)N2CCOCC2)[C@H](C(C)C)C[C@H]1Cc1nc2ccccc2[nH]1 | -8%[44.1 µM]
CCN1C(=O)C2CC3(CCN(C(=O)COCCOC)CC3)CN2C1=O (stereo unspecified) | -7%
COc1ccc(-c2n[nH]c3c2C(c2ccccn2)N(C)C3=O)cc1 (stereo unspecified) | -13%
CC(C)CNC(=O)CN1CCOc2c(O)cc(-c3cccc(Cl)c3)cc2C1 | 10µM*
COc1cc(OC)c(OC)cc1CN1CCc2nc(Nc3ccc4c(c3)OCCO4)ncc2C1 | 10µM*
CC1=C(C(N)=O)C(c2ccc(C(C)C)cc2)n2nc(SCc3ccccc3F)nc2N1 (stereo unspecified) | 7%
COc1ccc(-c2nc(C(=O)NC3CC3)n3ccccc23)cc1 | 11µM*
O=C1NCc2ccccc2CC12CCCN2Cc1cnc2ccccc2c1 (stereo unspecified) | 8.9µM*
CCc1ccc(CNC(=O)c2cnc3sc(N4CCCC4)nn3c2=O)cc1 | i
